Where a SMILES comes first, the peptide text is derived from it. The star is where a group is joined. Boc = CC(C)(C)OC(=O)*; OBn = c1ccc(CO*)cc1
Tests used:
[1] = test system: Botulinum neurotoxin type F light chain protease (Clostridium botulinum); assay: Clostridium botulinum type F light chain protease inhibitors, microsphere substrate cleavage, validation (AID 588459); conditions: multiplex microsphere protease substrate cleavage assay, flow cytometry; at 10 µM; stronger effect = higher value
[2] = molecular target: Botulinum neurotoxin type A (Clostridium botulinum) (UniProt P0DPI0); assay: BoNT/A light chain protease inhibitors, biochemical, multiplex microsphere flow cytometry, validation set (AID 588460); conditions: at 10 µM, stronger effect = higher value
Botulinum neurotoxin type A (Clostridium botulinum), sequence (P0DPI0 whole entry, looked up): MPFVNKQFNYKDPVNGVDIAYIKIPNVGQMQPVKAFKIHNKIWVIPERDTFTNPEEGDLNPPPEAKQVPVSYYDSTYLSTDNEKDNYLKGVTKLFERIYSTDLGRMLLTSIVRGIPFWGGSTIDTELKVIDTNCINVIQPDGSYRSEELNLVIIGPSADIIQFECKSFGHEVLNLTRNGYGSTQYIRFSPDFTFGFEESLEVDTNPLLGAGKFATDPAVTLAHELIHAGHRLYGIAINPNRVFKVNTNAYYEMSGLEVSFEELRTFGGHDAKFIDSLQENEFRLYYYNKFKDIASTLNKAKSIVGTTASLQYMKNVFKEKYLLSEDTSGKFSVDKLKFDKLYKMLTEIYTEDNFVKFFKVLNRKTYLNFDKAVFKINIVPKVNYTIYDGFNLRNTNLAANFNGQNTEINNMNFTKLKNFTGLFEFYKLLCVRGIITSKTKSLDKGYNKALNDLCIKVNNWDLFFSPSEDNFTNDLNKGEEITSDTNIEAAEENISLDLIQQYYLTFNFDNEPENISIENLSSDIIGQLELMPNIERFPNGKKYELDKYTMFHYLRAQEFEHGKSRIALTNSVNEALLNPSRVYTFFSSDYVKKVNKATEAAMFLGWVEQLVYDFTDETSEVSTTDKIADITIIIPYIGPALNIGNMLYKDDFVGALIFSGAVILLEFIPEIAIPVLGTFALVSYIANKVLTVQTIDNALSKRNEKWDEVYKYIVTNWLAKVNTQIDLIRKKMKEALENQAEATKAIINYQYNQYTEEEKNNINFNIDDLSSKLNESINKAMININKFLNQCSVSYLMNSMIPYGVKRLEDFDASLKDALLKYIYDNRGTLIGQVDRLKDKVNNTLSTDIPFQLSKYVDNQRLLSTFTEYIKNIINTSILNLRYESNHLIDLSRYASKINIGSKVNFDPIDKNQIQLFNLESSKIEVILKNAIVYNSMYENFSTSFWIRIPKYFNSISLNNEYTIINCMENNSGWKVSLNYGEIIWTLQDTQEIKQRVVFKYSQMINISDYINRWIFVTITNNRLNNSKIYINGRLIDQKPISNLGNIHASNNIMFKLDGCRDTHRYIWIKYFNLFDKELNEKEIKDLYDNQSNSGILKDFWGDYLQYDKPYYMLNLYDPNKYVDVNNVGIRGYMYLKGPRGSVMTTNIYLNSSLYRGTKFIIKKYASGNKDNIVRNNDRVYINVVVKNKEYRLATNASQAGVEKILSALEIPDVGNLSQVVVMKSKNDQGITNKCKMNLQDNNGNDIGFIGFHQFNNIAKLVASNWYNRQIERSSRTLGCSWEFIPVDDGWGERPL

[3] = molecular target: Lethal factor (Bacillus anthracis) (UniProt P15917); assay: Bacillus anthracis lethal factor inhibition, microsphere flow cytometry protease assay, validation at 10 µM (AID 588461); conditions: multiplex microsphere protease cleavage assay, stronger effect = higher value
Lethal factor (Bacillus anthracis), sequence (P15917 whole entry, looked up): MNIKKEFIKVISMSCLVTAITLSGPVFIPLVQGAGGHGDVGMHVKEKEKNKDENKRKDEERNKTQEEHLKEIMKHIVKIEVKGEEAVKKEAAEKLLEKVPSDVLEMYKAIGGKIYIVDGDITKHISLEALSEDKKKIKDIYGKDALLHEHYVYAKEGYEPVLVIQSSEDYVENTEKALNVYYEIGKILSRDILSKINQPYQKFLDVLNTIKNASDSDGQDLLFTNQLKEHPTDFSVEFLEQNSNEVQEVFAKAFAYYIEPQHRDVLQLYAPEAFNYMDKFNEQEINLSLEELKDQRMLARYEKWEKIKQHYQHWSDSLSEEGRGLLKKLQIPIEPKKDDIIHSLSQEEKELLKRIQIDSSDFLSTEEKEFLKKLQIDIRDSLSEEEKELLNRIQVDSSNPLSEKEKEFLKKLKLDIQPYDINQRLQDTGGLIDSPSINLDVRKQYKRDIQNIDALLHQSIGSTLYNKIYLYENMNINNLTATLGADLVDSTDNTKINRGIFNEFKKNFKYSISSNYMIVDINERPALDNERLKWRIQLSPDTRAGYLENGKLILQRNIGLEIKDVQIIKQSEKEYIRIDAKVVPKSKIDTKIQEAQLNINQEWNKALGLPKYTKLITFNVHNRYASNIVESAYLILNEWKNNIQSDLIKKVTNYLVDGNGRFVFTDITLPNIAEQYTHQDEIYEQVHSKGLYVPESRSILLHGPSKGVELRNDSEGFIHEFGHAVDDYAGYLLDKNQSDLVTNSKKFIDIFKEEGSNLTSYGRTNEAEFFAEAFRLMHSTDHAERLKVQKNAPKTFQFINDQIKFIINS

Measured: inhibition

C/C(CCc1oc2ccc(Cl)cc2c1-c1ccc(C)o1)=N\O
inactive: [1] 1.6% | [2] -0.7% | [3] -3.2%

C[C@@H]1CCC[C@H](C)N1NC(=O)c1ccc(Cl)c(S(N)(=O)=O)c1
inactive: [1] 1.2% | [2] -1.2% | [3] -0.8%

CC(=O)OCC(=O)[C@@]1(O)CC[C@H]2[C@@H]3CCC4=CC(=O)C=C[C@]4(C)[C@H]3[C@@H](O)C[C@@]21C
inactive: [1] -5.9% | [2] -1.8% | [3] -2.4%

COc1ccccc1C(CCN(Cc1ccccc1)C(C)=O)c1ccco1 (stereo unspecified)
inactive: [1] -6.5% | [2] -1.3% | [3] -0.5%

COc1ccccc1C1C(C#N)=C(N)Oc2c1oc(CO)cc2=O (stereo unspecified)
inactive: [1] 1.9% | [2] -1% | [3] -5.1%

COc1ccc2[nH]cc(CCNC(=O)C3CCCNC3=O)c2c1 (stereo unspecified)
inactive: [1] -3.2% | [2] -1.5% | [3] -5.3%

O=C(OCC(O)C(O)COC(=O)c1ccccc1)c1ccccc1 (stereo unspecified)
inactive: [1] -0.4% | [2] 0.6% | [3] 2.1%

Cc1ccc2c(c1)C(C)(C)[C@]1(C)NC(=O)CCN21
inactive: [1] -1.8% | [2] -0.2% | [3] 0%

CCC(C(=O)Nc1ccc2c(c1)OCCO2)c1ccccc1 (stereo unspecified)
inactive: [1] 0.7% | [2] -0.2% | [3] -1.8%

Cc1ccccc1OCC(O)CN1CCN(C)CC1 (stereo unspecified)
inactive: [1] 1% | [2] -0.4% | [3] -2.2%

COc1ccccc1-c1ccc(/C=C2/C=C(CC(C)C)OC2=O)o1
inactive: [1] 4.8% | [2] 1.7% | [3] 7.1%

CCOC(=O)C1=C(C)N[C@@]2(O)c3ccccc3C(=O)[C@@]12O
inactive: [1] 2.4% | [2] 0.5% | [3] -1.2%

Cc1cc(OC(=O)CNC(=O)OC(C)(C)C)c2c(C)cc(=O)oc2c1
inactive: [1] -0.2% | [2] -0.7% | [3] 5.4%

CCNCCC(CCC(C)C)c1ccc2c(c1)OCO2 (stereo unspecified)
inactive: [1] -3.1% | [2] -1.3% | [3] -0.1%

COc1ccccc1/C=C/C(=O)OCCN1CCOCC1
inactive: [1] 3% | [2] -2.1% | [3] -6.7%

COC(=O)C1=C(C)NC(C)=C(C(=O)OCCN(C)Cc2ccccc2)C1c1cccc([N+](=O)[O-])c1 (stereo unspecified)
inactive: [1] -2.1% | [2] -0.8% | [3] -3.7%

Cc1ccc(Cl)c(Nc2ccccc2C(=O)O)c1Cl
inactive: [1] -4.5% | [2] 0.2% | [3] 0.3%

COc1ccc2[nH]cc(C(=O)CCl)c2c1
inactive: [1] -3.7% | [2] -1.3% | [3] -5.3%

C#CCN(C)Cc1ccccc1
inactive: [1] 2.5% | [2] -0.5% | [3] -2.8%

Cc1nc(N)sc1C(=O)N/N=C/c1ccco1
inactive: [1] -4.3% | [2] 0.1% | [3] 0.8%

CC(C)CN1CC(C(=O)O)CC1=O (stereo unspecified)
inactive: [1] 3.8% | [2] -1.3% | [3] 1.5%

NS(=O)(=O)c1ccc(CCNC(=O)C2CCCN2C(=O)OCc2ccccc2)cc1 (stereo unspecified)
inactive: [1] 3.9% | [2] -0.7% | [3] 1.2%

O=C1[C@@H]2[C@H](Cc3ccc(O)cc3)N[C@]3(C(=O)Nc4ccccc43)[C@@H]2C(=O)N1c1ccc(F)cc1
inactive: [1] 1.3% | [2] 1.7% | [3] -2.6%

Cc1cnc(C(=O)NCCc2ccc(S(=O)(=O)NC(=O)NC3CCCCC3)cc2)cn1
inactive: [1] 0.7% | [2] -0.2% | [3] -0.1%

CC(C)(Sc1cc(C(C)(C)C)c(O)c(C(C)(C)C)c1)Sc1cc(C(C)(C)C)c(O)c(C(C)(C)C)c1
inactive: [1] 0% | [2] -2.2% | [3] -7.4%

CCn1c(/C=C/c2ccccc2)nc2ccccc2c1=O
inactive: [1] 2.4% | [2] -1.7% | [3] 7.2%

N=C(N)c1ccc(OCCCCCOc2ccc(C(=N)N)cc2)cc1
inactive: [1] 0.7% | [2] -1.6% | [3] -2.7%

CC(C)CC(NC(=O)C(NC(=O)OC(C)(C)C)C(C)C)C(=O)NC(CCC(=O)OCc1ccccc1)C(N)=O (stereo not drawn) (Boc-Val-Leu-Glu(OBn)-NH2; configuration not given here)
inactive: [1] 2.1% | [2] -1.3% | [3] -0.4%

CCOC(=O)C1=C[C@]2(CC)CCCN3CCc4c(n1c1ccccc41)[C@@H]32
inactive: [1] 1.3% | [2] -0.9% | [3] -7.9%

O=C(CCCN1CC=C(n2c(=O)[nH]c3ccccc32)CC1)c1ccc(F)cc1
inactive: [1] -1.3% | [2] -1% | [3] -5.4%

CC1(C)CC(CC(=O)O)(c2ccc(Cl)cc2)CCO1 (stereo unspecified)
inactive: [1] 2.5% | [2] -1.9% | [3] -4.6%

COc1ccc(-c2nc3c(=O)n(C)c(=O)[nH]c3n2CCc2ccccc2)cc1
inactive: [1] 1.2% | [2] 0.2% | [3] -1.2%

Cc1ccc(S(=O)(=O)N[C@@H](C)C(=O)N2CCC(C(=O)N3CCC[C@H]3C(=O)O)CC2)cc1
inactive: [1] 1.9% | [2] 1% | [3] -1.7%

CC(C)(C)c1csc(N/N=C/c2cccnc2)n1
inactive: [1] -3.3% | [2] 0.5% | [3] 0.6%

CC1=NN(C(=O)c2ccc(Br)cc2)C(O)(c2ccccc2)C1 (stereo unspecified)
inactive: [1] -2.9% | [2] -0.4% | [3] 4.5%

CC1(C)Cc2nc3oc4c(NCc5ccccc5)ncnc4c3cc2CO1
inactive: [1] 0.7% | [2] 0.2% | [3] 2.2%

COc1ccc2c(c1O)Cc1ccccc1C2=O
inactive: [1] 0% | [2] -0.7% | [3] -3.9%

COc1ccc(C2NC(=O)c3ccccc3O2)c(OC)c1OC (stereo unspecified)
inactive: [1] -2.1% | [2] -0.5% | [3] 2.9%

CC1(C)CC(=O)c2cnc(NC(=O)C3CCCC3)nc2C1
inactive: [1] 1.2% | [2] -1.3% | [3] -3.2%

COc1ccc(CCN2C(=O)CSC2c2ccc(OC)c(OC)c2)cc1OC (stereo unspecified)
inactive: [1] -3.4% | [2] 0.4% | [3] 6.7%

Cc1oc2c(CN3CCCC3)c(O)ccc2c(=O)c1-c1ccc(Cl)cc1
inactive: [1] -1.2% | [2] -0.3% | [3] -0.5%

O=C(OCCN1CCOCC1)c1cccs1
inactive: [1] -2.8% | [2] -0.9% | [3] -1.2%

CC(C)CC(=O)N(Cc1ccc(F)cc1)C1CCS(=O)(=O)C1 (stereo unspecified)
inactive: [1] 8.9% | [2] 3.7% | [3] -4%

COc1ccc2oc(C)c(C(N)=O)c2c1
inactive: [1] -1.6% | [2] 0.5% | [3] -0.4%

COc1ccc(S(=O)(=O)N2CCN(C(=O)COc3ccc4c(C)cc(=O)oc4c3)CC2)cc1
inactive: [1] 2.4% | [2] 0.1% | [3] -0.8%

Nc1nc2c(ncn2COC(CO)CO)c(=O)[nH]1
inactive: [1] -0.4% | [2] -1.1% | [3] -4.8%

CC1(CC(=O)Nc2ccccc2)NC(=S)N(c2ccccc2)N1 (stereo unspecified)
inactive: [1] 3% | [2] 0% | [3] 5.1%

O=C1NCC2=C1C(c1ccccc1)Nc1ccccc1N2 (stereo unspecified)
inactive: [1] 2.4% | [2] 0.1% | [3] -4.9%

COc1ccc(C2C(=O)c3ccccc3C2=O)cc1
inactive: [1] 0.5% | [2] -0.4% | [3] -3.8%

CCCCNC(=O)NS(=O)(=O)c1ccc(C)cc1
inactive: [1] 1.1% | [2] 1.1% | [3] 1%

C[C@]12CC[C@@H]3c4ccc(O)cc4CC[C@H]3[C@@H]1CC[C@@H]2OC(=O)CCC(=O)O
inactive: [1] -0.1% | [2] -0.4% | [3] -10%

C#CCN1C(=O)C(O)(CC(=O)c2ccc(OC)c(OC)c2)c2ccccc21 (stereo unspecified)
inactive: [1] 2.3% | [2] -1.3% | [3] 2%

O=C(NCCNc1ccc(Cl)cc1[N+](=O)[O-])c1cccnc1
inactive: [1] 0.4% | [2] -1.2% | [3] 2%

CC(C)CC(NC(=O)c1cccc(Cl)c1)C(=O)O (stereo unspecified)
inactive: [1] -4.2% | [2] -2.6% | [3] 0.4%

CCCCC[C@H](O)/C=C/[C@@H]1[C@@H](C/C=C\CCCC(=O)OC)[C@@H](O)C[C@H]1O
inactive: [1] -3.3% | [2] -1% | [3] -1.1%

CCOc1ccc(C(=O)C(C)=O)c(OCC)c1
inactive: [1] 4.3% | [2] 1% | [3] 7.8%

COc1ccc(C2C(C#N)=C(N)Oc3cc(C)[nH]c(=O)c32)c(OC)c1OC (stereo unspecified)
inactive: [1] 1.9% | [2] 0.1% | [3] 0.8%

CCN1CCN(C(=O)N[C@@H](C(=O)N[C@@H]2C(=O)N3[C@@H]2SC(C)(C)[C@@H]3C(=O)O)c2ccccc2)C(=O)C1=O
inactive: [1] -1.5% | [2] 0.3% | [3] 1.4%

CC(C)(C)NCC(O)c1cc(O)cc(O)c1 (stereo unspecified)
inactive: [1] -5.4% | [2] 0.7% | [3] 3.9%

COc1cc(NC(=S)NN2CCN(C)CC2)cc(OC)c1OC
inactive: [1] 5.5% | [2] -0.6% | [3] -5.6%

C/C=C(/C(=C/C)c1ccc(O)cc1)c1ccc(O)cc1
inactive: [1] -1.2% | [2] -0.3% | [3] 3.5%

CC(=O)Oc1cc(C(C)C)c(OCCN(C)C)cc1C
inactive: [1] 1.9% | [2] 2% | [3] 0.9%

Reference: PubChem BioAssay
